High-throughput results deposited in PubChem BioAssay by several laboratories.
HSP90 inh – HSP90 inhibitors, primary screen, cell lysate, luminescence. 0.91% of 290,000 active. AID 1789, 2009. Rabbit reticulocyte lysate, luciferase refolding luminescence, 3 h. inhibition, % at 5.6 µM. Heat shock protein HSP 90 (rabbit reticulocyte lysate; luciferase refolding);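 active = inhibition above the screen-wide mean plus 3 SD, computed separately per campaign, cut at about 16% in these data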;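 also: 0% = DMSO wells and 100% = 60 µM geldanamycin wells; inhibitors lower the luminescence because luciferase stays unfolded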
TROY signal inh – inhibitors of TROY-driven NF-kB signaling, primary screen, Q293 LMP1-TROYcd cells, NF-kB luciferase, uHTS; Q293 LMP1-TROYcd NF-kB luciferase reporter, 4 h; inhibition, % at 10 µM; 0.98% of 360,000 active;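 active = compounds whose plate-normalised and pattern-corrected inhibition of the luciferase reporter signal at the single screening dose is 50% or more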
HSF-1 act – HSF-1 activators, primary screen, NIH3T3-HGL cells, MG132 stress, luminescence, single point; NIH3T3-HGL HSF-1 luciferase reporter, 8 h; 100% = twice DMSO control signal; activation, % at 9 µM; 1.7% of 300,000 active; AID 504408, 2011;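 active = mean replicate activation of at least 50% with a set share of replicates each reaching 50%; inconclusive = only one of those two conditions met; inactive = mean below 50% and too few replicates reaching it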;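 also: 0% = median of the neutral control wells and 100% = twice that signal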
EBV LMP1 NFkB – EBV LMP1-driven NF-kappaB luciferase reporter inhibitors, primary screen, cell-based, luminescence, single point | 0.69% of 350,000 active | LMP1-induced NF-kappaB luciferase reporter cells | inhibition, % at 12.5 µM; in the data active = inhibition above about 41%; inconclusive = no clear call, values can overlap the other calls;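 also: 0% = neutral control wells and 100% = reference inhibitor control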
TWEAK Fn14 block – inhibitors of TWEAK-Fn14 signaling, primary screen, luciferase reporter cells, uHTS; TWEAK-stimulated Fn14 reporter cells, luciferase luminescence, 8 h; inhibition, % at 10 µM; 2% of 360,000 active; AID 1159606, 2016; in the data active = inhibition above about 50%
HSF1 inhib – HSF1 inhibitors in luciferase reporter cells, primary screen, cell-based, NIH3T3, luminescence | NIH3T3-HGL HSE-luciferase, MG132-induced, luminescence 8 h; active compounds read low | activity change, negative = inhibition, % at 7.5 µM (by protocol) | 0.77% of 300,000 active | AID 2098, 2009;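 active = more than half of replicate wells show activity change below -50%, luminescence cut by over half; inconclusive = some wells, but at most half, below -50%; inactive = no replicate well below -50%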;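 also: luciferase reports HSF-1 transcriptional activity via heat shock element; 0% = median of DMSO wells and -100% = zero luminescence signal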
Active calls of the source: *; ? = inconclusive; . = no result shown. Hits are enriched below; roughly 4.7% of the tested compounds scored in any of these assays.

SMILES | HSP90 inh | TROY signal inh | HSF-1 act | EBV LMP1 NFkB | TWEAK Fn14 block | HSF1 inhib
COC(=O)/C(=C1/Oc2cc(C)oc(=O)c2S1)C(F)(F)F | 3 | 20 | -79 | -10 | 98* | -79*
C=C1[C@@H](O)[C@H](CC(C)C)N(Cc2ccccc2Br)S1(=O)=O | . | 18 | . | -15 | 79* | .
COc1cccc(-c2cc(C(=O)Nc3cccnc3)no2)c1 | 11 | -16 | 78* | 5 | 69* | 33
CC(=O)c1sc(NC(C)c2ccccc2)nc1C (stereo not given) | -2 | -4 | -9 | 0 | 23 | -2
Cc1ccc(S(=O)(=O)Nc2nc3n(n2)C(c2ccc(Cl)cc2)CC(=O)N3)cc1 (stereo not given) | 2 | -5 | -6 | -2 | -5 | -14
COc1cccc(C(=O)c2c[nH]c(C(=O)NCc3ccco3)c2)c1 | 0 | -26 | -64 | 13 | -31 | -56*
Cc1ccccc1OCC(=O)OCC(=O)NC1CCCC(C)C1C (stereo not given) | . | 0 | . | 0 | -1 | .
O=C(COc1ccc(Cl)cc1)NCCN1CCCCC1 | 0 | 1 | -64 | 2 | -1 | -55*
Cc1cc(/C(N)=N/OC(=O)c2ccc(Cl)cc2)no1 | 8 | -7 | 64* | -38 | 7 | 32
CNS(=O)(=O)c1cccc(C(=O)OCC(=O)NC(C)CCc2ccccc2)c1 (stereo not given) | -2 | -18 | -9 | 42* | -2 | 0
O=C(c1ccc(S(=O)(=O)c2cccc(Cl)c2)c([N+](=O)[O-])c1)N1CCN(c2ccccn2)CC1 | -1 | 58* | 7 | 20 | 90* | -4
CC(C)c1nc(SCC(=O)Nc2ccc([N+](=O)[O-])cc2Br)n[nH]1 | -1 | 23 | 20 | 3 | 0 | 16
O=C(COC(=O)/C=C/c1cccc(F)c1)NCc1ccc2c(c1)OCO2 | . | -14 | . | -9 | 6 | .
OC[C@@H]1CN(Cc2ccc(Cl)cc2)C[C@H](n2cnc3c(NC4CCC4)ncnc32)O1 | . | -3 | . | . | -12 | .
CCN1/C(=C/c2ccc3ccccc3[n+]2CC)C=Cc2ccccc21 | -1 | 52* | 5 | 53* | 56* | -11
CC(=O)c1c(C)[nH]c(C(=O)OCC(=O)Nc2ccc(Cl)c(S(=O)(=O)N(C)C)c2)c1C | -2 | 22 | 6 | 10 | 54* | -14
CSc1nnc([C@@H]2CCCN2C(=O)OC(C)(C)C)o1 | 3 | 17 | -1 | -3 | -4 | -3
COc1ccc(NC(=O)c2cc(C3CCCCN3C(=O)CCc3ccccc3)on2)c(C)c1 (stereo not given) | . | -10 | . | . | 7 | .
CCN1CCN(C(=O)Nc2cccc3ccccc23)CC1 | -2 | 56* | -21 | -5 | 7 | -4
CCOc1ccc(NCc2nnc(SCc3ccc(Cl)cc3)n2-c2ccccc2)cc1 | 4 | 43 | -4 | 6 | 8 | -2
COc1ccc(Br)c(C(=O)OCc2cc(=O)oc3cc(C)ccc23)c1 | 1 | -43 | 44 | -20 | -36 | 12
Cc1csc(SCC(=O)c2c(N)n(CC(C)C)c(=O)n(C)c2=O)n1 | 3 | 21 | 6 | 10 | 52* | -16
Fc1ccccc1/C=C/c1ccc2ccccc2n1 | 6 | 59* | -13 | -2 | 89* | -25
COC(=O)c1ccc(COc2ccc3ccc(=O)oc3c2)o1 | 0 | -17 | 27 | -8 | 5 | 7
CC(C)c1nnc(NC(=O)C2CCN(C(=O)c3ccco3)CC2)s1 | 1 | -4 | -71 | 9 | 44 | -64*
SMILES | HSP90 inh | TROY signal inh | HSF-1 act | EBV LMP1 NFkB | TWEAK Fn14 block | HSF1 inhib
Cn1c(-c2ccccc2)cc(=O)c2ccccc21 | -2 | 10 | -9 | -4 | 22 | -3
O=C(CCc1ccccc1)Nc1cccc([N+](=O)[O-])c1 | 1 | 1 | -82 | 4 | -8 | -76*
O=[N+]([O-])c1ccc(Sc2ccncn2)c([N+](=O)[O-])c1 | . | 41 | . | 26 | 77* | .
Cc1cc(N2CCN(c3ccc(F)cc3)CC2)nc2cc(O)ccc12 | -4 | 0 | -64 | 9 | -31 | -55*
COc1ccc(NC(=O)CSc2nnnn2C2CCCC2)cc1S(=O)(=O)N1CCOCC1 | . | -20 | . | 3 | -12 | .
COc1cccc(N=Nc2ccc(O)c3ncccc23)c1 | 7 | -28 | 90* | 69* | 52* | 53
O=C(c1cc(C2CCCCN2S(=O)(=O)c2ccc(F)cc2F)on1)N1CCOCC1 (stereo not given) | . | 4 | . | . | -8 | .
CN(C)c1ccc(C=NNc2nc3c([nH]2)c(=O)n(C)c(=O)n3C)cc1 | . | -4 | . | 4 | -4 | .
Cc1ccc(-c2nc(CSCC(=O)N3CCN(c4ccccn4)CC3)c(C)o2)cc1 | -2 | 31 | 14 | 7 | 38 | 3
Cc1cccc(-c2noc(-c3ccccc3C(=O)NCc3ccco3)n2)c1 | 2 | -21 | 64* | -18 | -7 | 29
CCc1ccc(C(=O)COC(=O)c2cccc(N3C(=O)c4c(C)nc5ccccc5c4C3=O)c2)cc1 | -1 | -8 | 14 | 45* | 16 | 0
COc1ccc(-c2cc(=O)oc3cc(OC(=O)C4CCCCC4)ccc23)cc1 | 0 | 22 | -8 | 11 | 54* | -7
O=C(NC12CC3CC(CC(C3)C1)C2)c1ccc(-c2cccc(Cl)c2)o1 | 17* | 73* | -36 | -68 | 68* | -21
Cc1cc2c(cc1C)NC(CC(=O)NCc1ccccc1)C(=O)N2 (stereo not given) | 2 | 5 | 75* | -18 | -4 | 39
O=C(NCc1ccccn1)Nc1cccc([N+](=O)[O-])c1 | -4 | -20 | 7 | -3 | -1 | 11
CN1CCN(C(=O)C2=C[C@@H](C(C)(C)C)C[C@@H](OCc3ccc(CO)cc3)O2)CC1 | 2 | -26 | -28 | 55* | 3 | -9
CCCC[C@@H]1CC2=C(C(=O)OC(C)(C)O2)[C@@H](c2ccc(Cl)cc2)O1 | . | 0 | . | . | 13 | .
O=C(CSc1nnc(-c2ccncc2)n1Cc1ccco1)N1c2ccccc2Sc2ccc(Cl)cc21 | 3 | . | 70* | -13 | 34 | 63
O=C(N/N=C/C(Br)=C/c1ccccc1)NC1CCCCC1 | 1 | -54 | 58* | -140 | -36 | 46
Cc1ccc(N/C=C(/C#N)c2ccsc2)cc1 | -4 | 2 | 53* | -21 | -13 | 26
CCCCOCCCNC(=O)C[C@@H]1C[C@@]2(C(=O)OCC)CCCC=C2N(Cc2ccc(Cl)cc2Cl)C1=O | . | 16 | . | . | 7 | .
N=P(N1CCOCC1)(N1CCOCC1)C12CC3CC(CC(C3)C1)C2 | 0 | . | 4 | 4 | 81* | -7
